This passage reports cell number results from the supplement of paper PMC7156485.

± gives the standard deviation of the averaged measurements.
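Further: TDF denotes transformed human dermal fibroblasts of mesenchymal origin.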

In the experiment the test system is HCC1569. Put plainly: cell number relative to DMSO (% of DMSO); higher = more cells (less growth inhibition / toxicity). The settings on record: concentration: 10 µM; 24 h. The essentials: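 HCC1569 and TDF cells were seeded at 800 per well in 384-well plates in RPMI with 10% FBS and treated with compounds at 10 µM for 24 h at 37 °C, in triplicate. After fixation in 3.7% formaldehyde, cells were stained with a rabbit anti-H1.0 antibody, an AlexaFluor 647 secondary and DAPI, and six fields per well were imaged at ×10. H1.0 nuclear intensity or cell number is given as percent of the plate control, using the median of replicates, with HCC1569 values smoothed for positional effects.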
`CN1Cc2c(N)cccc2C(c2ccccc2)C1.O=C(O)C=CC(=O)O` (stereo not given) [Nomifensine maleate] registered a cell number of 102.

`COc1cc2nc(N3CCN(C(=O)C4COc5ccccc5O4)CC3)nc(N)c2cc1OC.CS(=O)(=O)O` (stereo not given) [Doxazosin mesylate] came in with a cell number of 99.9.

Molecule `COc1ccc(CCN(C)CCCC(C#N)(c2cc(OC)c(OC)c(OC)c2)C(C)C)cc1OC.Cl` (racemic) displayed a cell number of 96.5.

In turn, `COc1ccc2[nH]cc(CCNC(C)=O)c2c1` [Melatonin] had a cell number of 101 ± 3.5.

In the case of `O=c1cc(N2CCNCC2)oc2c(-c3ccccc3)cccc12`, the cell number came out at 101.

Regarding `CN1CCN(C2Cc3ccccc3Sc3ccc(Cl)cc32)CC1.O=C(O)C=CC(=O)O` (stereo not given) [Clorotepine maleate], the cell number amounted to 98.5.

In the case of `Cl.Clc1ccc(Cn2c(CN3CCCC3)nc3ccccc32)cc1` [Clemizole hydrochloride], the cell number was 99.

In the case of `CCCCCCCC/C=C\CCCCCCCC(=O)NCC(=O)O` [[(9Z)-9-octadecenoylamino]acetic acid], the cell number is 99.2.

As for `O=C(O)c1cccnc1C(=O)O` [Quinolinic acid], the cell number was determined as 106.

`NC(CCCP(=O)(O)O)C(=O)O` (racemic) had a cell number of 103.

`N=C([NH3+])N1CCc2ccccc2C1.N=C([NH3+])N1CCc2ccccc2C1.O=S(=O)([O-])[O-]` [Debrisoquin sulfate]: the cell number amounted to 104.

Molecule `CCN(CC)CCCC(C)Nc1c2ccc(Cl)cc2nc2ccc(OC)cc12` (stereo not given) [Quinacrine] gave a cell number of 89.3.

Turning to `CCc1c(CC(N)=O)c2cc(OCCCP(=O)(O)O)ccc2n1Cc1ccccc1`, the cell number came to 101.

The molecule `COc1cc(-c2oc3cc(O)cc(O)c3c(=O)c2O)ccc1O` [Isorhamnetine] returned a cell number of 97.1.

The molecule `CCC(C)N(C)C(=O)c1cc2ccccc2c(-c2ccccc2Cl)n1` (stereo not given) displayed a cell number of 101.

The molecule `Cc1ccccc1/N=N/c1ccc(NC(=O)c2ccnn2C)c(C)c1` came in with a cell number of 94.6.

Turning to `CC(N)(Cc1ccc(O)c(O)c1)C(=O)O` [L-alpha-Methyl DOPA], the cell number came to 96.4.

For the molecule `Cc1ccccc1C=CC1=NCCN1.O=C(O)C(=O)O` [Metrazoline oxalate], the cell number amounted to 96.3.

With `O=C(O)C=CC(=O)O.c1cnc(N2CCN(Cc3ccc4c(c3)OCO4)CC2)nc1` [Piribedil maleate], the cell number worked out at 101.

Consider `COc1ccc(Cl)cc1C(=O)NCCc1ccc(S(=O)(=O)NC(=O)NC2CCCCC2)cc1` [Glibenclamide], for which the cell number was 101.

Turning to `COCCc1ccc(OCC(O)CNC(C)C)cc1` (stereo not given) [Metoprolol], the cell number stood at 104.

As for `COc1c(O)c2c(=O)cc(OC)c3c4c(OC)cc(=O)c5c(O)c(OC)c6c(c(c1CC(C)(O)C6C(C)=O)c23)c54` (stereo not given) [Hypocrellin A], the cell number was 75.8.

Molecule `O=C(Nc1cccc(Nc2nccc(Nc3cccc(C(F)(F)F)c3)n2)c1)C1CC1` [Aurora Kinase Inhibitor III] gave a cell number of 63 ± 1.4.

In the case of `CCn1cc(C(=O)O)c(=O)c2cc(F)c(N3CCNC(C)C3)c(F)c21.Cl` (stereo not given) [Lomefloxacin hydrochloride], the cell number turned out to be 101.

Molecule `COC1C=COC2(C)Oc3c(C)c(O)c4c(c3C2=O)C(=O)C(=CNN2CCN(C)CC2)C(=C4O)NC(=O)C(C)=CC=CC(C)C(O)C(C)C(O)C(C)C(OC(C)=O)C1C` (stereo not given) [Rifampicin] displayed a cell number of 104.2 ± 0.92.

`Cc1c(Cl)cccc1Nc1ccccc1C(=O)O` [Tolfenamic acid]: the cell number turned out to be 105.

With `CC(C)=CCCC(C)=CCOc1ccc2ccc(=O)oc2c1` [Auraptene], the cell number was 105.

Turning to `CCCc1cc(=O)oc2c(C(=O)N3CCCc4ccccc43)c(OC)cc(OC)c12`, the cell number is 55.5.

Consider `C#CC1(O)CCC2C3CCC4=CC(=O)CCC4C3CCC21C` (stereo not given) [Norethindrone], for which the cell number is 96.5.

In turn, `CCC1(O)CC2CN(CCc3c([nH]c4ccccc34)C(C(=O)OC)(c3cc4c(cc3OC)N(C)C3C(O)(C(=O)OC)C(OC(C)=O)C5(CC)C=CCN6CCC43C65)C2)C1` (stereo not given) [Vinblastine] had a cell number of 53.6.

As for `Nc1ncnc2n[nH]c(Nc3ccc(F)cc3)c12` [MNK1 Inhibitor], the cell number amounted to 91.2.

In turn, `O=C(Nc1nc2ccccc2n1CCN1CCOCC1)c1cccc([N+](=O)[O-])c1` [IRAK-1/4 Inhibitor] came in with a cell number of 98.2.

For the molecule `CNCC(O)c1cccc(O)c1.Cl` (stereo not given) [Phenylephrine hydrochloride], the cell number worked out at 107.

`COc1cc2c(cc1OC)C(c1ccccc1)CN(C)CC2.O=C(O)C=CC(=O)O` (stereo not given) registered a cell number of 101.

`CC(C(=O)O)c1cccc(Oc2ccccc2)c1` (stereo not given) [Fenoprofen] had a cell number of 102.

Take `COC(=O)C1C2CC3c4[nH]c5cc(OC)ccc5c4CCN3CC2CC(OC(=O)c2cc(OC)c(OC)c(OC)c2)C1OC` (stereo not given) [Reserpine]: the cell number is 99.2.

Regarding `Nc1nc(=O)c2ncn(CCC(CO)CO)c2[nH]1` [Penciclovir], the cell number was found to be 103.

In the case of `CCOc1ccc2c(c1)C(C)=CC(C)(C)N2` [Ethoxyquin], the cell number came to 100.

`Cl.Cl.c1cnc(N2CCN(Cc3ccc4c(c3)OCO4)CC2)nc1` [Piribedil.2HCl] displayed a cell number of 100.

Molecule `CN(C)CCOC(c1ccccc1)c1ccccc1.Cl` [Diphenhydramine hydrochloride] yielded a cell number of 100.
